Common to all, as to test: DAPPL (digital affinity profiling via proximity ligation, sequencing); 10 mM Tris-HCl pH 7.5, 50 mM NaCl, 1 mM DTT, 4% glycerol, room temperature, 30 min; GST-TFs on glutathione beads, 16-mer random dsDNA library, 0.1% formaldehyde crosslink after washing; high values mean tight binding
One assay concerns the target T1, FLI1 (Homo sapiens, UniProt Q01543 1-452).
T1 sequence: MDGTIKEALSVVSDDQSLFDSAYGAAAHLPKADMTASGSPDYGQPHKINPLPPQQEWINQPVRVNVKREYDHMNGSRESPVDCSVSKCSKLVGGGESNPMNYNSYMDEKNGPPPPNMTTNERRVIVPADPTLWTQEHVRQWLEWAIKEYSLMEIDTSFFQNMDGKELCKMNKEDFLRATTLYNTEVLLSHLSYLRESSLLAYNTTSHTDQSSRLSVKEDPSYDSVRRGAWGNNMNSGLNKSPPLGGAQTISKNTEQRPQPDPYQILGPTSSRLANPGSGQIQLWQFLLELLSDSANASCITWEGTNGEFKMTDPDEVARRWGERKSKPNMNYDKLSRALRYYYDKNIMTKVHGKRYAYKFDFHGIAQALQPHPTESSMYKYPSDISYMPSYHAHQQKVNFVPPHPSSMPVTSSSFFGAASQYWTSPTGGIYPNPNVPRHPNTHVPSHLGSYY
Conditions: protein: recombinant; tags: N-terminal GST; dsDNA, one strand shown. Summed up: (§1)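 Sequencing on an Illumina NextSeq500 followed washing, crosslinking with 0.1% formaldehyde, proximity ligation (BsaI/T4 ligase, 1 h, 37 °C) and PCR amplification of pools that had been incubated for 30 min at room temperature with 200 nmole of a random double-stranded 16-mer DNA library in Tris/NaCl/DTT/glycerol buffer. Each pool held DNA-barcoded human transcription factors, expressed in yeast as GST fusions and captured on glutathione beads, plus a tag-only sample. Binding signal is a hexamer's read frequency for a factor divided by its frequency in the tag-only sample.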

The next assay concerns the target T2, ELK1 (Homo sapiens, UniProt P19419 1-428).
T2 sequence: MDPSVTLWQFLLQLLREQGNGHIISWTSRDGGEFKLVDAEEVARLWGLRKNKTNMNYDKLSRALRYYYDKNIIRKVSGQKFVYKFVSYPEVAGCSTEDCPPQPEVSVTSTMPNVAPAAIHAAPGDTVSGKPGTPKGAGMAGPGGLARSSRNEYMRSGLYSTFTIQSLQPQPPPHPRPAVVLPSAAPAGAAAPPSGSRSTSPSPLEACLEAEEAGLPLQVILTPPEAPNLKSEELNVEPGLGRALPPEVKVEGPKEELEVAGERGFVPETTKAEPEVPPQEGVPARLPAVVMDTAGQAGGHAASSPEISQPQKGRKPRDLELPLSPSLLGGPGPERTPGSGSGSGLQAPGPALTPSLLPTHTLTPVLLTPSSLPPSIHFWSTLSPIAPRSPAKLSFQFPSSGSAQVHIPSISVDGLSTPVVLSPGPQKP
Conditions: protein: recombinant; tags: N-terminal GST; dsDNA, one strand shown. Summed up:
as §1

A further assay addresses T3, GABPA (Homo sapiens, UniProt Q06546 1-454).
T3 sequence: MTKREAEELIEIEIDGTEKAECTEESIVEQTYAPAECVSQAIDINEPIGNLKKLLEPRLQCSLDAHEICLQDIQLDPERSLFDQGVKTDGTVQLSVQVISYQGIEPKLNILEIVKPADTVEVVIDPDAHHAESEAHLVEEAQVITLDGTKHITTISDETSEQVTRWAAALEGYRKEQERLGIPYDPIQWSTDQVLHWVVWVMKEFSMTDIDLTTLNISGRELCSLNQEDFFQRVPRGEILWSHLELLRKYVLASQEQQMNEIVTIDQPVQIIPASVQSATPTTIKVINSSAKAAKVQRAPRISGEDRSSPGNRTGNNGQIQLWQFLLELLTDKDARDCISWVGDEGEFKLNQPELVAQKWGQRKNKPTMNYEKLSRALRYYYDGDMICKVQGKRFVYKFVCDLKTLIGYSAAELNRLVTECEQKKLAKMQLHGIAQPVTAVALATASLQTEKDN
The settings on record: protein: recombinant; tags: N-terminal GST; dsDNA, one strand shown. Summed up: as §1

A further assay has as its target T4, ERG (Homo sapiens, UniProt P11308 1-479).
T4 sequence: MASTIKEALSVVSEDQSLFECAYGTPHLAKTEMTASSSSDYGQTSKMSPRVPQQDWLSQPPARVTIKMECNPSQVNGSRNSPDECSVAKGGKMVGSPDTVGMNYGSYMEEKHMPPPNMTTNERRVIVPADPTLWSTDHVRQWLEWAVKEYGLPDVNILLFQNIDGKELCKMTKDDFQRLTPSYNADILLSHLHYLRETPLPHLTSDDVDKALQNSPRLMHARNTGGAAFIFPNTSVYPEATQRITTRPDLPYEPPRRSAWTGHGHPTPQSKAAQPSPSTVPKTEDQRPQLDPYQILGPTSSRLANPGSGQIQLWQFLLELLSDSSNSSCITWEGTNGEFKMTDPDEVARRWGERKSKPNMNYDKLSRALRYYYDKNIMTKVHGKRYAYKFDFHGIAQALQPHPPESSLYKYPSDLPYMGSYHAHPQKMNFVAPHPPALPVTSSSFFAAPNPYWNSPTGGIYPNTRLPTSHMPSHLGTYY
The settings on record: protein: recombinant; tags: N-terminal GST; dsDNA, one strand shown. Summed up:
as §1

The target in another assay is ELF1 (Homo sapiens, UniProt P32519 1-619). The settings on record: protein: recombinant; tags: N-terminal GST; dsDNA, one strand shown. Summed up:
as §1

The next assay deals with T5, EHF (Homo sapiens, UniProt Q9NZC4 1-300).
T5 sequence: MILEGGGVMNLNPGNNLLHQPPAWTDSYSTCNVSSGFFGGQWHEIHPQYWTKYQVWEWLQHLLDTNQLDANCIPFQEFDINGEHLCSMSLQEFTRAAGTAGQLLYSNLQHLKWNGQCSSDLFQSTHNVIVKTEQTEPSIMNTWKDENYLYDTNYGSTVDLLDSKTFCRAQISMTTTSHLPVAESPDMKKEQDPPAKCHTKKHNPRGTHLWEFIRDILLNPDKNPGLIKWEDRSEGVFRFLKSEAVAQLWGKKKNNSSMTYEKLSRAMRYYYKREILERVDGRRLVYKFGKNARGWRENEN
Conditions: protein: recombinant; tags: N-terminal GST; dsDNA, one strand shown. Summed up:
as §1

The target of another assay is SPI1 (Homo sapiens, UniProt P17947 1-270). The settings on record: protein: recombinant; tags: N-terminal GST; dsDNA, one strand shown. Summed up:
as §1

In another assay the target is T6, ELK3 (Homo sapiens, UniProt P41970 1-407).
T6 sequence: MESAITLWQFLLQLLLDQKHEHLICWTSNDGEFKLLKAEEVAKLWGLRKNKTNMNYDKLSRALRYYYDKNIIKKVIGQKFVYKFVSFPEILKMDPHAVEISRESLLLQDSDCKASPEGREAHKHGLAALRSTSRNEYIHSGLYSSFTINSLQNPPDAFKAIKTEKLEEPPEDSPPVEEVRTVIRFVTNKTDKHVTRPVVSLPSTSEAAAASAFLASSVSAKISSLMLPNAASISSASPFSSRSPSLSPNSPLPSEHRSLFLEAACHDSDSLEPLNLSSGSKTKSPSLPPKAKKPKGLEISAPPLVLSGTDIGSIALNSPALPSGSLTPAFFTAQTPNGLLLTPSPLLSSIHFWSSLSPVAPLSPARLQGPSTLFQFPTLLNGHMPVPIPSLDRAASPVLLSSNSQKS
Conditions: protein: recombinant; tags: N-terminal GST; dsDNA, one strand shown. Summed up:
as §1

Another assay addresses T7, FEV (Homo sapiens, UniProt Q99581 1-238).
T7 sequence: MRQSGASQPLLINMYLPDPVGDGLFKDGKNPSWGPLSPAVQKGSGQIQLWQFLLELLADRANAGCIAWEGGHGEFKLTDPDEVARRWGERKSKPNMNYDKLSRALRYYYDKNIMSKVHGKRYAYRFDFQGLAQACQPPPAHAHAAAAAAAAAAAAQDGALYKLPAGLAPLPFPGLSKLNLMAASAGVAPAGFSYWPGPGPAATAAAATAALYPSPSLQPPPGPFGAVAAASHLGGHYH
The settings on record: protein: recombinant; tags: N-terminal GST; dsDNA, one strand shown. Summed up:
as §1

A further assay concerns the target ETV5 (Homo sapiens, UniProt P41161 1-510). Conditions: protein: recombinant; tags: N-terminal GST; dsDNA, one strand shown. Summed up: as §1
A further assay deals with HSF1 (Homo sapiens, UniProt Q00613 1-529). The settings on record: protein: recombinant; tags: N-terminal GST; chain copies: 3; dsDNA, one strand shown. Summed up: as §1
In the next assay the target is T8, SPIC (Homo sapiens, UniProt Q8N5J4 1-248).
T8 sequence: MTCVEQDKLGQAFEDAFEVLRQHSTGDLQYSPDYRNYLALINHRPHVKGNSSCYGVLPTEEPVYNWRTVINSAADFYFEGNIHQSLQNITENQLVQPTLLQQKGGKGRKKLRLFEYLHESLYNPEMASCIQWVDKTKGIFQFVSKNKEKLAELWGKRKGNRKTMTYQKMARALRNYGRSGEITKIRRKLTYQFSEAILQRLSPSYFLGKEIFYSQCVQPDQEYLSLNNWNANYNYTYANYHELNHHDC
Conditions: protein: recombinant; tags: N-terminal GST; dsDNA, one strand shown. Summed up:
as §1

For another assay, the target named is ELF4 (Homo sapiens, UniProt Q99607 1-663). Conditions: protein: recombinant; tags: N-terminal GST; dsDNA, one strand shown. Summed up: as §1
A further assay deals with T9, ELK4 (Homo sapiens, UniProt P28324-2 1-405).
T9 sequence: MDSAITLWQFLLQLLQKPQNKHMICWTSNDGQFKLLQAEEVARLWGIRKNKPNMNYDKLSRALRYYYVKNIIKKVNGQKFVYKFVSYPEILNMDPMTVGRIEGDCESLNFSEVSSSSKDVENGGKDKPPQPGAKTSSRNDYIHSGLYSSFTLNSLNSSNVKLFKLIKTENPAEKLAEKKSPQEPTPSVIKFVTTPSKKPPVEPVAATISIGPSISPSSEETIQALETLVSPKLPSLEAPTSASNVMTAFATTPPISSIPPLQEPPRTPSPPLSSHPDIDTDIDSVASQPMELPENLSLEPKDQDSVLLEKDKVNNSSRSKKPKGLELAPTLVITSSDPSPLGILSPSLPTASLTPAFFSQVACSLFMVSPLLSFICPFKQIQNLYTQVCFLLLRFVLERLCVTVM
The settings on record: protein: recombinant; tags: N-terminal GST; dsDNA, one strand shown. Summed up: as §1

The target in the next assay is T10, ETV2 (Homo sapiens, UniProt O00321 1-342).
T10 sequence: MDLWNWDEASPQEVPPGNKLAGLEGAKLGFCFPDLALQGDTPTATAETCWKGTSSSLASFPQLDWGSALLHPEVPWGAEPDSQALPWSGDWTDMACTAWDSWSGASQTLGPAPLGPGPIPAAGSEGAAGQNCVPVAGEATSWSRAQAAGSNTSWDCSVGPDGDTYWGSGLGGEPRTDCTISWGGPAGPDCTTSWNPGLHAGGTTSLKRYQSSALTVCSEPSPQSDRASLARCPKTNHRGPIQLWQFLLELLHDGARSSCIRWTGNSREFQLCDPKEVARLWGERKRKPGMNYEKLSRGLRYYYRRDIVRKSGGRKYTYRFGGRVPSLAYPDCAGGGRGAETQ
Conditions: protein: recombinant; tags: N-terminal GST; dsDNA, one strand shown. Summed up: as §1

A further assay concerns the target T11, ELF3 (Homo sapiens, UniProt P78545 1-371).
T11 sequence: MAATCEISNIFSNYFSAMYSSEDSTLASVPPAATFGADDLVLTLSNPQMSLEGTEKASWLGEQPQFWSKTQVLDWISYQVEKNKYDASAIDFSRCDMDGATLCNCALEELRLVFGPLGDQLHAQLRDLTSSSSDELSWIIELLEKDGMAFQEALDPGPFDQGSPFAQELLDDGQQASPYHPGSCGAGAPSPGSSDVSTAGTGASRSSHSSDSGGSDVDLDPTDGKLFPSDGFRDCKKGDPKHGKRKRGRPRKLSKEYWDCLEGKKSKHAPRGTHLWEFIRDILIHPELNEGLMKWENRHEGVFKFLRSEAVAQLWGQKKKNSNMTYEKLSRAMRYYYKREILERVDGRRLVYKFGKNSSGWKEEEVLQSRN
The settings on record: protein: recombinant; tags: N-terminal GST; dsDNA, one strand shown. Summed up: as §1

For another assay, the target named is CRX (Homo sapiens, UniProt O43186 1-299). Conditions: protein: recombinant; tags: N-terminal GST; dsDNA, one strand shown. Summed up:
as §1

Another assay deals with ETV1 (Homo sapiens, UniProt P50549 1-477). Conditions: protein: recombinant; tags: N-terminal GST; dsDNA, one strand shown. Summed up:
as §1

CRX, sequence (O43186 whole entry): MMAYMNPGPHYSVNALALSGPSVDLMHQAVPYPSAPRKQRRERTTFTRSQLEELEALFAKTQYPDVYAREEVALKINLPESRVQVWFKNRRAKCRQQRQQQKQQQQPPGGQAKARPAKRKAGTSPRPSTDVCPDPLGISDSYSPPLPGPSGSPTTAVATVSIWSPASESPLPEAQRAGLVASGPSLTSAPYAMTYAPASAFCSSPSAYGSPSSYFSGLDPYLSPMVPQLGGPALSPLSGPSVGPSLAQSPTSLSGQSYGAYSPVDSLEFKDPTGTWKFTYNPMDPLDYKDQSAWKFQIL
ELF1, sequence (P32519 whole entry): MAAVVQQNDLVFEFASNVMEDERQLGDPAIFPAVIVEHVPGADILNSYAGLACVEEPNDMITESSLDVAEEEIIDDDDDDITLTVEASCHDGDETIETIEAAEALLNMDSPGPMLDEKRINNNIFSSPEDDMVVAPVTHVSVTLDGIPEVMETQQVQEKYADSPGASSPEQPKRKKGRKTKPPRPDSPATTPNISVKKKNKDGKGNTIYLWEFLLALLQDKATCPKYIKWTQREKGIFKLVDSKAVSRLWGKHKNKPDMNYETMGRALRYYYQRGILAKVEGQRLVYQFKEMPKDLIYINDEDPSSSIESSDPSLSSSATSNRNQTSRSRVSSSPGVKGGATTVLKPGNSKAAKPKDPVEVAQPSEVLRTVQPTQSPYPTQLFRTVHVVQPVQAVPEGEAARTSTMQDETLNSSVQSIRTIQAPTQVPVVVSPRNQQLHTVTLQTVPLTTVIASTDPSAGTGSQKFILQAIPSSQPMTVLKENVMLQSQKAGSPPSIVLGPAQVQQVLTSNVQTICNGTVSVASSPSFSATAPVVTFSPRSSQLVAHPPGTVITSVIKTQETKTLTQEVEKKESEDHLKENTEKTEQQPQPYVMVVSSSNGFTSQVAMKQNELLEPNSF
ETV5, sequence (P41161 whole entry): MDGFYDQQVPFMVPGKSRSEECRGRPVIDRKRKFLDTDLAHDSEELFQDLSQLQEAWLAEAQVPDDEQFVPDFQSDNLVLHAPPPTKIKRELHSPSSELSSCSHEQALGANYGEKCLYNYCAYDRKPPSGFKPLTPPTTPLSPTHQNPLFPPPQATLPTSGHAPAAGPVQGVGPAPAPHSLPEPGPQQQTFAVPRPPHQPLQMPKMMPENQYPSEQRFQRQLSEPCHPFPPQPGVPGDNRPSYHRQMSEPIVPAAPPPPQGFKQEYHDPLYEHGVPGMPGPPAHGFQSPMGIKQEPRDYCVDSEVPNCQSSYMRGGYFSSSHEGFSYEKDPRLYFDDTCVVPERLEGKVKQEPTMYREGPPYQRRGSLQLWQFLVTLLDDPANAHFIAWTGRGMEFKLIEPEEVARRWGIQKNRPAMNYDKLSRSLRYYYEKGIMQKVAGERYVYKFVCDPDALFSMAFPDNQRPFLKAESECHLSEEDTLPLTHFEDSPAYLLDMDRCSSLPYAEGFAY
ETV1, sequence (P50549 whole entry): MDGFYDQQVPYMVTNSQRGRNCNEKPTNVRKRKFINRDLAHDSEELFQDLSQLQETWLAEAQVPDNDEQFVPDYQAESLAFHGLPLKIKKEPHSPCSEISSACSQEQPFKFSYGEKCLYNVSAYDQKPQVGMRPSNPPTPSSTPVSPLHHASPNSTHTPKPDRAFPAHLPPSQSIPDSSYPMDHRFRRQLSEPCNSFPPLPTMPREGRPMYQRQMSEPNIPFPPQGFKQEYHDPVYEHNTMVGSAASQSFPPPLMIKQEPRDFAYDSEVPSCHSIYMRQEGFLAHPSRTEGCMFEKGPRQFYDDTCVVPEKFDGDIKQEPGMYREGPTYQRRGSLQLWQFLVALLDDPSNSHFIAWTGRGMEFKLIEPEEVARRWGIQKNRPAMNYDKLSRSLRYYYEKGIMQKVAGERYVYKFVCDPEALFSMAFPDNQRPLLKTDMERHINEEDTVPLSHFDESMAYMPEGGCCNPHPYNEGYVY
HSF1, sequence (Q00613 whole entry): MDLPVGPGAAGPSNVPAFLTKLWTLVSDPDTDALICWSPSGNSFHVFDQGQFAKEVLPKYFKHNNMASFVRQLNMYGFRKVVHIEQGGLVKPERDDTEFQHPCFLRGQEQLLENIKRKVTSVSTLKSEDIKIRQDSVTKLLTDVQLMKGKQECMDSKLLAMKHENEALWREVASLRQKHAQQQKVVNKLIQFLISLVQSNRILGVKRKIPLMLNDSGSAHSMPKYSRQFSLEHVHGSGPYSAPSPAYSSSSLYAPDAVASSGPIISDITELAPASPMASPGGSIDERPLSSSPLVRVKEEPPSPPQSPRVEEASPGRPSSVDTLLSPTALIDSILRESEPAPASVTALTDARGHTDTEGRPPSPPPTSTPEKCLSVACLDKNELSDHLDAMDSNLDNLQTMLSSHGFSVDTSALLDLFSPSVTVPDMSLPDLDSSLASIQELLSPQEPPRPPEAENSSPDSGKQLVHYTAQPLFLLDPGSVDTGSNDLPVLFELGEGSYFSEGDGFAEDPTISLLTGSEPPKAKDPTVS
ELF4, sequence (Q99607 whole entry): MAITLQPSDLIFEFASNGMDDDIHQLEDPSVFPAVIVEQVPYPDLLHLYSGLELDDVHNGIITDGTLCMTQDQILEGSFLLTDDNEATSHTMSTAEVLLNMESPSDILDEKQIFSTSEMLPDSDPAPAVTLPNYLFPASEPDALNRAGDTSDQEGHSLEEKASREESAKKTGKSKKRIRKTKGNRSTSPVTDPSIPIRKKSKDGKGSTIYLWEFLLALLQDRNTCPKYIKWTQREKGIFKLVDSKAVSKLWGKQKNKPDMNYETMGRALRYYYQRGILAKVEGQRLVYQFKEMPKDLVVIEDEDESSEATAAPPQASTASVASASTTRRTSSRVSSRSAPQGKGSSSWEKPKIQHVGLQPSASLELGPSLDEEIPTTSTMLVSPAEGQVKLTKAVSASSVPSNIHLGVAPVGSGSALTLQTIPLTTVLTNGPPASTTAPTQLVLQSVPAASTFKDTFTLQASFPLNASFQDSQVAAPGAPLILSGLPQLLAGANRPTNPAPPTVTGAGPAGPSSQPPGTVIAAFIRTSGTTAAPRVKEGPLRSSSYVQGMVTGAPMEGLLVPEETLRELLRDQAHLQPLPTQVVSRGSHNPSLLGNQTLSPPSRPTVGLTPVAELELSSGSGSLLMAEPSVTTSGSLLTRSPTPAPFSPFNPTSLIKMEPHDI

For TTACGT, the binding signal in the assay with FLI1 is 1.19 fold enrichment (6-mer frequency, TF over GST control); with ELK1, 1.09 fold enrichment (6-mer frequency, TF over GST control); in the assay with GABPA it was 1.2 fold enrichment (6-mer frequency, TF over GST control); with ERG, 1.07 fold enrichment (6-mer frequency, TF over GST control); with ELF1, 1.07 fold enrichment (6-mer frequency, TF over GST control); with EHF, 1.1 fold enrichment (6-mer frequency, TF over GST control). The binding signal was 1.09 fold enrichment (6-mer frequency, TF over GST control) with SPI1; 1.05 fold enrichment (6-mer frequency, TF over GST control) with ELK3; 1.04 fold enrichment (6-mer frequency, TF over GST control) with FEV; 1.19 fold enrichment (6-mer frequency, TF over GST control) with ETV5; 1.21 fold enrichment (6-mer frequency, TF over GST control) in the assay with HSF1; 1.07 fold enrichment (6-mer frequency, TF over GST control) with SPIC. Further, the binding signal was 1.11 fold enrichment (6-mer frequency, TF over GST control) in the assay with ELF4; 1.12 fold enrichment (6-mer frequency, TF over GST control) with ELK4; 1.2 fold enrichment (6-mer frequency, TF over GST control) with ETV2; 1.14 fold enrichment (6-mer frequency, TF over GST control) with ELF3; 1.74 fold enrichment (6-mer frequency, TF over GST control) in the assay with CRX; 1.06 fold enrichment (6-mer frequency, TF over GST control) with ETV1.

The record behind these values is paper PMC7862700, “An all-to-all approach to the identification of sequence-specific readers for epigenetic DNA modifications on cytosine”.
